Among the data in PubChem BioAssay are z-score and composite z-score values, retold here.

Molecules are shown by their SMILES. Active and inactive are the calls of the source.

Test [1] can be described thus: optical density shifts of acrAB sulA E. coli – strain DRC41, OD650, 48 h, E. coli filamentation inducer project, primary screen (AID 1152).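 Also: E. coli MC1000 strain DRC41 lacking acrAB efflux pump and sulA.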 As to conditions: higher = more signal, called active from +8 up or from −8 down.
Test [2] is described as follows: probe aLefty1 binding on compound microarray – biochemical, small-molecule microarray, 635/667 nm fluorescence, primary screen (AID 1153).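 Also: score merges spot fluorescence with signal-to-noise ratio from the scanned slide images.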 As to conditions: higher = more signal.
Test [3] in a line: plasmodial surface anion channel blockers, osmotic lysis – cell-based, P. falciparum Indochina, OD700, 1 h, primary screen (AID 1154). As to conditions: P. falciparum Indochina infected RBC osmotic lysis, higher = more signal, called active from +8 up or from −8 down.
A short description of test [4]: plasmodial surface anion channel blockers, osmotic lysis – cell-based, P. falciparum Indochina, OD700, 2 h, primary screen (AID 1155).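 Also: lysis reports solute entry through the parasite surface anion channel PSAC.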 As to conditions: P. falciparum Indochina infected erythrocytes, higher = more signal, called active from +8 up or from −8 down.
Test [5] in a line: changes in parasitized red cell lysis, either direction – P. falciparum Indochina, OD700, 3 h, PSAC antagonist project, primary screen (AID 1156). As to conditions: P. falciparum-infected erythrocytes, osmotic lysis, higher = more signal, called active from +8 up or from −8 down.
Test [6] can be described thus: plasmodial surface anion channel blockers, osmotic lysis – cell-based, P. falciparum Indochina, OD700, 18 h, primary screen (AID 1157). As to conditions: P. falciparum Indochina infected erythrocytes, osmotic lysis OD700, 18 h; higher = more signal, called active from +8 up or from −8 down.
Test [7] is described as follows: S6 kinase pathway phospho-S6 level changes – cell-based, A549, cytoblot, luminescence, serum-stimulated, primary screen (AID 1158).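 Also: serum-stimulated A549 lung adenocarcinoma cells; signal is phosphorylated S6 detected by cytoblot immunostaining with HRP secondary.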 As to conditions: 5 h, higher = more signal.
The target of test [8] is NADPH oxidase 2 (Homo sapiens) (UniProt P04839). Description: compounds shifting NOX2 Amplex Red fluorescence – cell-based, HEK293-NOX2, PMA-stimulated, NOX inhibitor project, primary screen (AID 1159). Also: test concentration not given here. As to conditions: 45 min, higher = more signal, called active from +8 up or from −8 down.
NADPH oxidase 2 (Homo sapiens), sequence (P04839 whole entry, looked up): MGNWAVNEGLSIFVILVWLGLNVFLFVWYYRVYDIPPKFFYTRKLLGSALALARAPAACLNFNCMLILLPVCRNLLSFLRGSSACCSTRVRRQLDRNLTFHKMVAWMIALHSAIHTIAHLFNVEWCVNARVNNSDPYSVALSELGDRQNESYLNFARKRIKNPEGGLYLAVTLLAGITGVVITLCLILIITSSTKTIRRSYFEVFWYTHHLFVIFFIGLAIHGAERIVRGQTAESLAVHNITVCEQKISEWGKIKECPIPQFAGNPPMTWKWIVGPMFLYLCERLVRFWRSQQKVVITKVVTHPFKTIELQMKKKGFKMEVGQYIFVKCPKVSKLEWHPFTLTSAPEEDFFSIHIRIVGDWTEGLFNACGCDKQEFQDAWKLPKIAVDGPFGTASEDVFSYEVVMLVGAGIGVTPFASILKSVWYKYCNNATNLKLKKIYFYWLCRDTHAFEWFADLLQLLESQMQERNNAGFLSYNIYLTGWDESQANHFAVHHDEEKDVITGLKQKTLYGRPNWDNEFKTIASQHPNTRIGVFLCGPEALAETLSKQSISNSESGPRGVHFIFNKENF
Test [9] concerns the target NADPH oxidase 4 (Homo sapiens) (UniProt Q9NPH5). Description: compounds shifting NOX4 Amplex Red fluorescence – cell-based, HEK293-NOX4, tetracycline-induced, NOX inhibitor project, primary screen (AID 1160). As to conditions: HEK293-NOX4, Amplex Red H2O2 fluorescence, 45 min; higher = more signal, called active from +8 up or from −8 down.
Test [10] concerns the target NADPH oxidase 5 (Homo sapiens) (UniProt Q96PH1). Description: compounds shifting NOX5 Amplex Red fluorescence – cell-based, HEK293-NOX5, NOX inhibitor project, primary screen (AID 1161). As to conditions: HEK293-NOX5, ionomycin, 45 min, higher = more signal.
Test [11] is described as follows: compound effects on lung adenocarcinoma cell viability – A549, calcein-AM fluorescence, 48 h, basal, profiling panel (AID 1162). Also: test concentration not given here. As to conditions: higher = more signal.
The nature of test [12]: compound effects on differentiated 3T3-L1 adipocyte viability – cell-based, 3T3-L1 adipocytes, calcein-AM fluorescence, 48 h, basal, profiling panel (AID 1163). Also: test concentration not given here. As to conditions: 3T3-L1 adipocytes viability, higher = more signal.
Test [13] in a line: compound effects on hepatocellular carcinoma cell viability – HepG2, calcein-AM fluorescence, 48 h, basal, profiling panel (AID 1164). Also: test concentration not given here. As to conditions: higher = more signal.
The nature of test [14]: compound effects on multiple myeloma cell viability – MM1S, calcein-AM fluorescence, 48 h, basal, profiling panel (AID 1165). Also: test concentration not given here. As to conditions: higher = more signal.
Test [15] in a line: calcein-AM signal in unstimulated myeloma cells – cell-based, calcein-AM fluorescence, 48 h, PK04 Diversity Set, profiling panel (AID 1166).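 Also: cells grown under basal conditions without added stimulus; test concentration not given here.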 As to conditions: RPMI8226 myeloma viability, higher = more signal.
Test [16] is described as follows: JC-1 mitochondrial signal, unstimulated HepG2 cells – cell-based, JC-1 fluorescence, 24 h, 100 nL compound, profiling panel (AID 1167). Also: test concentration not given here. As to conditions: HepG2 mitochondrial potential, higher = more signal.
The nature of test [17]: JC-1 mitochondrial signal, unstimulated adipocytes – cell-based, JC-1 fluorescence, 3T3-L1 adipocytes, 24 h, 100 nL compound, profiling panel (AID 1168). Also: test concentration not given here. As to conditions: JC-1 mitochondrial fluorescence, higher = more signal, called active from +8 up or from −8 down.
A short description of test [18]: JC-1 mitochondrial signal, unstimulated myeloma cells – cell-based, JC-1 fluorescence, RPMI8226, 24 h, 100 nL compound, profiling panel (AID 1169). Also: test concentration not given here. As to conditions: JC-1 mitochondrial potential fluorescence, higher = more signal.
Test [19] is described as follows: JC-1 mitochondrial signal, unstimulated MM1S myeloma – cell-based, JC-1 fluorescence, 24 h, 100 nL compound, profiling panel (AID 1170). Also: test concentration not given here. As to conditions: MM1S mitochondrial potential, higher = more signal.
Test [20] in a line: resazurin metabolic signal in A549 cells – cell-based, resazurin fluorescence, 24 h, PK04 Diversity Set, profiling panel (AID 1171). Also: test concentration not given here. As to conditions: A549 viability, higher = more signal, called active from +8 up or from −8 down.

NADPH oxidase 4 (Homo sapiens), sequence (Q9NPH5 whole entry, looked up): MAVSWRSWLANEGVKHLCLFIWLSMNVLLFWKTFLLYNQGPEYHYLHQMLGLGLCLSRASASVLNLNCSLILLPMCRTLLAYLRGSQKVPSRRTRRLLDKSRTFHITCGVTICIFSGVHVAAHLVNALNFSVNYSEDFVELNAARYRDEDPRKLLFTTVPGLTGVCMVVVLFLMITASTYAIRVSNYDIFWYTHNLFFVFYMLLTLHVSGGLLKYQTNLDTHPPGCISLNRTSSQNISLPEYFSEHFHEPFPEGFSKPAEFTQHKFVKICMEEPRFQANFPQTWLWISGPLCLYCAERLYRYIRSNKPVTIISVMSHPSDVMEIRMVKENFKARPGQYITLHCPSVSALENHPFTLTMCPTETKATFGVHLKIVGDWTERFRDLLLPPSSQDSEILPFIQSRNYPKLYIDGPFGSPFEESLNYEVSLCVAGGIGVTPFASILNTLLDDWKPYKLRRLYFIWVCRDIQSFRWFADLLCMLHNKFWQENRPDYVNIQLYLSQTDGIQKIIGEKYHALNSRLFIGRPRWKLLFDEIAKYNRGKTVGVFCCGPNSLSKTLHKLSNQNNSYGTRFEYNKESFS
NADPH oxidase 5 (Homo sapiens), sequence (Q96PH1 whole entry, looked up): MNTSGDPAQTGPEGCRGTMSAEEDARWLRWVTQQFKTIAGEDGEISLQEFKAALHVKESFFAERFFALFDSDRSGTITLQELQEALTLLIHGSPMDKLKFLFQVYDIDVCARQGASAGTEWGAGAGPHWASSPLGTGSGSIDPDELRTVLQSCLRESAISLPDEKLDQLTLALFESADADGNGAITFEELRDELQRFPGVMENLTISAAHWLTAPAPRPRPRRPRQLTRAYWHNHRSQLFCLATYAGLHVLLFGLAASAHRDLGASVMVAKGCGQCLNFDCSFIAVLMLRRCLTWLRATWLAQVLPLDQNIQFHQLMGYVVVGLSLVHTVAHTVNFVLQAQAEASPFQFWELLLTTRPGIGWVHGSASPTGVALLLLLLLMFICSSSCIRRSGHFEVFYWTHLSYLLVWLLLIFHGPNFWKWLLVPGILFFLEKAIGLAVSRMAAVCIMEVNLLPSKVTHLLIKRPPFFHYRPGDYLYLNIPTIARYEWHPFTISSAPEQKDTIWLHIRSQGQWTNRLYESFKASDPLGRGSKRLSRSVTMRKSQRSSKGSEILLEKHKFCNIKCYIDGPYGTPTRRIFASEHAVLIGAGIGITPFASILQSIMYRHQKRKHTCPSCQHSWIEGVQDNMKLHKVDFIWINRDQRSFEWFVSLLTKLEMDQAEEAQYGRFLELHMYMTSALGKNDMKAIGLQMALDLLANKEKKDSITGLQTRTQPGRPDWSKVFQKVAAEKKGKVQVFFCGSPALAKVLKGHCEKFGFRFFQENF

For `CCOC(=O)CCN1C(=O)[C@H]2[C@H]3[C@H](O)[C@H](O)CC(=NOCc4ccccc4)[C@H]3CC[C@H]2C1=O`, the z-score in [1] was 1.02 (inactive); in [3] it was 3.06 (inactive); in [4], 0.939 (inactive); in test [5], -0.35 (inactive); in test [6], 0.451 (inactive); in [7], -0.578. Moreover, the z-score in test [8] was -0.43 (inactive); in test [9] it was 0.622 (inactive); in test [10] it was 0.279; in test [11], 0.14; in [12] it was -1.08; in test [13] it was -0.416. Moreover, the z-score in test [14] is 0.0807; in test [15], -0.273; in [16] it was 0.239; in test [17], 0.392 (inactive); in test [18], -0.508; in test [19], -1.22. In addition, in test [20], the z-score is -0.553 (inactive). The composite z-score in [2] amounted to 0.914.

Consider `CCOC(=O)[C@H](CC(C)C)NC(=O)CCC1CC(OC(=O)NCc2ccc3c(c2)OCO3)CC2(CCCC(COC(=O)NCCCN3CCCC3=O)O2)O1` (stereo not given in full), for which the z-score in test [1] was 0.015 (inactive); in [3], 1.08 (inactive); in test [4] it was 0.448 (inactive); in test [5], -0.447 (inactive); in test [6], 0.003 (inactive); in test [7], 0.375. Also, the z-score was 0.242 (inactive) in test [8]; 0.187 (inactive) in test [9]; 0.32 in test [10]; 0.526 in test [11]; -0.268 in [12]; -0.106 in [13]. Moreover, the z-score was -0.181 in test [14]; 0.514 in test [15]; 0.553 in test [16]; 0.875 (inactive) in [17]; -0.838 in test [18]; -0.328 in test [19]. The z-score in test [20] was 0.142 (inactive). Besides, the composite z-score in test [2] came to 0.0004.

In the case of `CC(CCN1CCc2nc(-c3ccccc3)c(-c3ccccc3)cc2C1)=NOC[C@@H](O)[C@H]1O[C@@H]2OC(C)(C)O[C@@H]2[C@H]1O`, the z-score is 0.784 (inactive) in [1]; 1.47 (inactive) in test [3]; 0.239 (inactive) in [4]; 0.318 (inactive) in test [5]; 0.244 (inactive) in [6]; -0.0979 in [7]. Further, the z-score in [8] is -5.63 (inactive); in [9] it was -1.69 (inactive); in test [10], -4.61; in [11] it was 1.89; in test [12], -0.144; in test [13] it was 1.62. Besides, the z-score in [14] was -2.72; in test [15], -0.676; in test [16] it was 2.55; in test [17], -1.54 (inactive); in test [18], -0.109; in test [19], 0.0398. Besides, the z-score in [20] was -0.555 (inactive). This compound gave a composite z-score in test [2] of -0.0099.

`CC=CC1=C(CO)C(=O)[C@@H]2O[C@@H]2C1=O`: the z-score is 0.33 (inactive) in test [1]; -0.4 (inactive) in test [3]; -0.344 (inactive) in test [4]; -0.501 (inactive) in [5]; -0.267 (inactive) in test [6]; -0.292 in test [7]. Besides, the z-score in test [8] was 2.08 (inactive); in test [9], -0.329 (inactive); in [10], 0.846; in test [11], -0.912; in test [12], -1.18; in [13], -0.88. Further, the z-score in [14] is -3.5; in test [15], -2.88; in [16] it was -1.86; in test [17] it was -0.316 (inactive); in [18] it was -1; in test [19], -2.1. Besides, the z-score in [20] was -0.315 (inactive). Also, the composite z-score in [2] is -0.202.
